Results published in PubChem BioAssay (EPA / NIEHS).
Several values for one entry are separate records, joined by “and”; a condition that tells them apart may be missing. Equal values may be shown once. Activity calls are given as the source filed them. Rule for the calls: active = hit-call score of the fitted dose curve at least 0.9, where 1 is the maximum; inactive = score below 0.9.

read-out: Collagen I, COL1A1 (gene 1277); experiment: BSK_MyoF_CollagenI: BioMAP Diversity Plus: MyoF Assay for Collagen I Biomarker Activity (AID 2284238); settings: primary human lung fibroblasts
Method: BSK_MyoF is a cell-based, multiplexed-readout assay that uses lung fibroblasts, […], with measurements taken at 24 hours after chemical dosing in a microplate: 96-well plate.BSK_MyoF_CollagenI is an assay component measured in the BSK_MyoF assay. It measures Collagen I antibody related to regulation of gene expression using ELISA technology.Data from the assay component BSK_MyoF_CollagenI was analyzed at the endpoint, BSK_MyoF_CollagenI, in the positive analysis fitting direction relative to DMSO as the negative control and baseline of activity. Using a type of binding reporter, gain or loss-of-signal activity can be used to understand protein changes. To generalize the intended target to other relatable targets, this assay endpoint is annotated to the 'cell adhesion molecules' intended target family, where the subfamily is 'collagen'.
The levels of cell surface (or secreted, indicated by the prefix "s") biomarker endpoints were measured by ELISA. Overt cytotoxicity to cells in confluent adherent cultures (all systems other than the BT system) was assessed by measuring total protein levels using sulforhodamine B (SRB) staining in parallel cultures at the time of biomarker measurements, indicated as SRB endpoints. For proliferation assays for adherent cell types, individual cell types are cultured at sub-confluence and relative cell numbers quantified by SRB staining at time points optimized for each system (48 h: 3C and CASM3C systems; 72 h: BT and HDF3CGF systems; 96 h: SAg system). SRB was performed by staining cells with 0.1% SRB after fixation with 10% TCA and reading wells at 560 nm.Viability and proliferation of PBMC (T cells) was quantified by Alamar Blue reduction for the SAg and BT systems. For PBMC viability (referred to as PBMC Cytotoxicity within the assay endpoint names), cells were plated (75,000/well in a 96-well plate) and then chemical samples added for 1 h before addition of activators, SEB and TSST-1 (20 ng/mL final concentration each). Cells were incubated for 90 h. Then, Alamar Blue (20 uL/well) (Invitrogen, Cat DAL1100) was added for 6 h, and the plates were read with a fluorescence microplate reader at 546/580 nm (excitation/emission). For PBMC proliferation, cells were plated and activated as above but incubated for only 16 h prior to addition of Alamar Blue. Plates were read after 6 h.

SMILES	outcome	AC50
CC1(C)Cc2cccc(O)c2O1	inactive	
CC(C)CCCCCCOC(=O)c1ccccc1C(=O)OCCCCCCC(C)C	inactive	
OCc1ccco1	inactive	
O=C(O)CCC(F)(C(F)(F)F)C(F)(F)F	inactive	
CCNc1nc(NC(C)(C)C)nc(SC)n1	inactive	
ClC1=C(Cl)[C@]2(Cl)[C@H]3[C@H]([C@H]4C=C[C@H]3C4)[C@@]1(Cl)C2(Cl)Cl	inactive	
CCOC(=O)/C=C(C)/C=C/C[C@@H](C)CCCC(C)C		32.5 µM (active)
COP(=S)(OC)Oc1ccc(Sc2ccc(OP(=S)(OC)OC)cc2)cc1		28.7 µM (active)
O=C(OC1CCCCC1)c1ccccc1C(=O)OC1CCCCC1		13 µM (active)
CCSC(C)CC1CC(=O)C(C(CC)=NOC/C=C/Cl)=C(O)C1 (stereo unspecified)	inactive	
Oc1ccc(-c2ccccc2)cc1	inactive	
CCOP(=S)(OCC)SCCS(=O)(=O)CC	inactive	
Nc1ncc([N+](=O)[O-])s1	inactive	
CCCCC(CC)CO[N+](=O)[O-] (stereo unspecified)	inactive	
O=Cc1cccc(Oc2ccccc2)c1	inactive	
ClC(Cl)=C(Cl)C(Cl)=C(Cl)Cl		29.7 µM (active)
COC[C@H](C)N(C(=O)CCl)c1c(C)csc1C	inactive	
CCCCCCCCC(=O)NCc1ccc(O)c(OC)c1	inactive	

SMILES	outcome	AC50
COC(=O)c1sccc1S(=O)(=O)NC(=O)Nc1nc(C)nc(OC)n1	inactive	
NC(=S)Nc1ccccc1	inactive	
O=[N+]([O-])c1ccc2c3c(cccc13)CC2	inactive	
CC(C)c1ccc(CO)cc1	inactive	
BrCCBr	inactive	
Nc1ccc(-c2ccc(N)c(Cl)c2)cc1Cl		13.7 µM (active)
CCOP(=S)(OCC)Oc1ccc(S(C)=O)cc1 (stereo unspecified)	inactive	
Oc1c(I)cc(I)cc1I		9.61 µM (active)
C(=NC1CCCCC1)=NC1CCCCC1		5.82 µM (active)
COP(=S)(OC)Oc1c(Cl)cc(C)cc1Cl	inactive	
COP(=S)(OC)Oc1ccc(S(=O)(=O)N(C)C)cc1	inactive	
COP(=S)(OC)Oc1cc(Cl)c(Cl)cc1Cl	inactive	
O=C(O)C(F)(F)C(F)(F)C(F)(F)C(F)(F)C(F)(F)C(F)(F)F	inactive	
O=S(=O)(c1ccc(Cl)cc1)c1ccc(Cl)cc1	inactive	
O=C(O)C(F)(F)C(F)(F)C(F)(F)C(F)(F)C(F)(F)C(F)(F)C(F)(F)C(F)(F)C(F)(F)C(F)(F)F		2.19 µM (active) and 2.25 µM (active)
CC(=O)C(Cl)C(=O)N(C)C (stereo unspecified)	inactive	
COc1cc(OC)nc(NC(=O)NS(=O)(=O)c2ncccc2C(=O)N(C)C)n1	inactive	
Nc1cccc2ccccc12	inactive	
